In PubChem BioAssay (NCATS):
Results filed as inconclusive are left out. Calls of active or inactive are those of the source. Calls come from the whole dose curve; as a rule, active = well fitted curve in the direction sought with a large enough effect; inconclusive = small, poorly fitted or top-dose-only effect, or another doubt; inactive = no such curve, though single readings can be large; an effect the other way counts as inactive or inconclusive.

Key:
[1] = Quantitative highthroughput screen to assess conditional lethalithy of NOMO1 cells grown in RPMI1640 with untreated serum (RPMI+s) (AID 1963876); note: nearly all actives have a fitted effect of over 35% in size; note: potency is the fitted concentration of half-maximal effect;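 for viability: 100% = DMSO wells and 0% = empty wells without cells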
Procedure, shortened: (§1)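 Each medium arm—HPLM with 10% dialyzed FBS, or RPMI1640 with 5 mM glucose and 10% untreated or dialyzed FBS—was screened against an 11-point, 3-fold compound titration for 48 h at 37 °C, with CellTiter-Glo luminescence as endpoint.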

[2] = Quantitative highthroughput screen to assess conditional lethalithy of P12 Ichikawa cells grown in Human Plasma-Like Medium with dialyzed fetal bovine serum (HPLM+ds) (AID 1963879); details: Potency: viability; note: nearly all actives have a fitted effect of over 35% in size; note: potency is the fitted concentration of half-maximal effect; for viability: series mostly up to about 46 µM
Procedure, shortened: as §1

[3] = Quantitative highthroughput screen to assess conditional lethalithy of P12 Ichikawa cells grown in RPMI1640 with untreated serum (RPMI+s) (AID 1963881); details: Potency: viability; note: nearly all actives have a fitted effect of over 35% in size; note: potency is the fitted concentration of half-maximal effect;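 for viability: series mostly up to about 46 µM; 100% = DMSO wells and 0% = empty wells without cells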
Procedure, shortened: as §1

[4] = Quantitative highthroughput screen to assess conditional lethalithy of SEM cells grown in RPMI1640 with unreated serum (RPMI+s) (AID 1963883); note: nearly all actives have a fitted effect of over 35% in size; note: potency is the fitted concentration of half-maximal effect;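 for viability: 100% = DMSO wells and 0% = empty wells without cells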
Procedure, shortened: as §1

[5] = Cellular viability qHTS for adrenocortical cancer (ACC) cell line NCI-H295R (AID 1963990); note: nearly all actives have a fitted effect of over 60% in size; note: potency is the fitted concentration of half-maximal effect
Procedure, shortened: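 Compound titrations (up to 46 uM final) are applied to NCI-H295R cultures for 48 h at 37C. Viable cell number is estimated by CellTiter-Glo signal, normalised to DMSO and doxorubicin controls.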

[6] = Quantitative highthroughput screen to assess conditional lethalithy of NOMO1 cells grown in Human Plasma-Like Medium with dialyzed fetal bovine serum (HPLM+ds) (AID 1963878); note: nearly all actives have a fitted effect of over 35% in size; note: potency is the fitted concentration of half-maximal effect;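 for viability: 100% = DMSO wells and 0% = empty wells on each plate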
Procedure, shortened: as §1

[7] = Viability qHTS for spleen associated tyrosine kinase inhibitor (SYKi) drug resistant MV4-11 cells (AID 1963824); note: nearly all actives have a fitted effect of over 35% in size; note: potency is the fitted concentration of half-maximal effect
Procedure, shortened: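 SYK inhibitor-resistant MV4-11 AML cells, 500 per well, added to predispensed compounds and incubated 72 hr at 37 C, 5% CO2. Viability measured by CellTiter-Glo luminescence after 10 min at room temperature.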

[8] = Quantitative highthroughput screen to assess conditional lethalithy of SEM cells grown in Human Plasma-Like Medium with dialyzed fetal bovine serum (HPLM+ds) (AID 1963882); note: nearly all actives have a fitted effect of over 35% in size; note: potency is the fitted concentration of half-maximal effect; for viability: series mostly up to about 46 µM
Procedure, shortened: as §1

[9] = Cellular viability qHTS for adrenocortical cancer (ACC) cell line SW-13 (AID 1963989); details: SW-13 ACC cells viability, CellTiter-Glo, 48 h; activity (max response): active compounds read low;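 note: cells grown in serum-free medium with ITS supplement; % is set by controls: 0 for no effect and ±100 for the full control effect; nearly all actives have a fitted effect of over 65% in size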
Procedure, shortened: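 48 h treatment, SW-13 in ITS/DMEM serum-free; doses up to 46 uM; readout CellTiter-Glo luminescence; curve fit four-parameter logistic.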

[10] = Quantitative highthroughput screen to assess conditional lethalithy of P12 Ichikawa cells grown in RPMI1640 with dialyzed fetal bovine serum (RPMI+ds) (AID 1963880); details: Potency: P12-Ichikawa viability; note: nearly all actives have a fitted effect of over 35% in size; note: potency is the fitted concentration of half-maximal effect;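 for viability: 100% = DMSO wells and 0% = empty wells on each plate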
Procedure, shortened: as §1

[11] = Quantitative highthroughput screen to assess conditional lethalithy of SEM cells grown in RPMI1640 with dialyzed fetal bovine serum (RPMI+ds) (AID 1963884); note: nearly all actives have a fitted effect of over 35% in size; note: potency is the fitted concentration of half-maximal effect;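 for viability: series mostly up to about 46 µM; 100% = DMSO control wells and 0% = empty wells without cells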
Procedure, shortened: as §1

[12] = Quantitative highthroughput screen to assess conditional lethalithy of NOMO1 cells grown in RPMI1640 with dialyzed fetal bovine serum (RPMI+ds) (AID 1963877); note: nearly all actives have a fitted effect of over 30% in size; note: potency is the fitted concentration of half-maximal effect;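 for viability: series mostly up to about 46 µM; 100% = DMSO control wells and 0% = empty wells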
Procedure, shortened: as §1

COc1ccc2c(c1)CN(C)CC2c1ccc(Cl)c(Cl)c1 (stereo not drawn)
inactive: Potency [2] | Potency [3]
active: Potency [1] 23.5 µM

O=c1[nH]c2ccc(Cl)cc2c(N[C@@H]2CN3CCC2CC3)c1-c1nc2ccccc2[nH]1
active: Potency [1] 0.132 µM | Potency [2] 0.469 µM | Potency [3] 0.166 µM | Potency [4] 0.0833 µM | Potency [5] 0.355 µM

COC1=CC(C)=C[C@@H](C)[C@@H](O)[C@@H](C)CC(C)=CC=C[C@H](OC)[C@H]([C@@H](C)[C@@H](O)[C@H](C)[C@@]2(O)C[C@@H](O)[C@H](C)[C@@H](C(C)C)O2)OC1=O
active: Potency [1] 0.105 µM | Potency [6] 0.0662 µM

O=c1[nH]c2ccccc2n1C1CCNCC1
inactive: Potency [7] | Potency [5]

COC1(CS(=O)c2ccccc2)CCN(CCc2c[nH]c3ccc(F)cc23)CC1 (stereo not drawn)
inactive: Potency [1] | Potency [2] | Potency [8] | Potency [4] | activity (max response) [9] -19.4% | Potency [5]

CC(C)(O)C=CC(=O)[C@](C)(O)[C@H]1[C@H](O)C[C@]2(C)[C@@H]3CC=C4[C@@H](C=C(O)C(=O)C4(C)C)[C@]3(C)C(=O)C[C@@]12C
active: Potency [1] 0.187 µM | Potency [2] 0.166 µM | Potency [10] 0.166 µM | Potency [3] 0.148 µM | Potency [8] 0.059 µM | Potency [11] 0.0662 µM

COc1cc2cc(c1Cl)N(C)C(=O)C[C@H](OC(=O)C(C)C)[C@]1(C)O[C@H]1[C@H](C)[C@@H]1C[C@@](O)(NC(=O)O1)[C@H](OC)C=CC=C(C)C2
inactive: Potency [1] | Potency [12] | Potency [2] | Potency [3] | Potency [8] | Potency [4] | Potency [11]

C#C[C@]1(O)C=C[C@@H]2[C@@H]3CCC4=CC(=O)CC[C@@H]4[C@H]3CC[C@@]21CC
inactive: Potency [1] | Potency [6] | Potency [10] | Potency [3] | Potency [4]

C[C@]12CC[C@H]3[C@@H](CCC4=CC(=O)CC[C@@]43C)[C@H]1CC[C@H]2OC(=O)CCC1CCCC1
inactive: Potency [1] | Potency [6] | Potency [2] | Potency [4] | activity (max response) [9] -10.5%

CN(C)CCN(C)CCc1ccc(Cl)c(Cl)c1
inactive: Potency [1] | Potency [6] | Potency [2] | Potency [3] | Potency [8] | activity (max response) [9] -5.37% | Potency [5]

CC(=Cc1csc(C)n1)[C@@H]1C[C@H]2O[C@]2(C)CCC[C@H](C)[C@@H](O)[C@@H](C)C(=O)C(C)(C)[C@@H](O)CC(=O)O1
inactive: Potency [1] | Potency [2] | Potency [3] | Potency [8] | Potency [4]

C[C@]12CC[C@H](O)CC1=CC[C@H]1[C@H]3CCC(=O)[C@@]3(C)CC[C@@H]12
inactive: Potency [1] | Potency [2] | Potency [10] | Potency [3] | Potency [4] | Potency [11]

c1ccc(CCCN2CCN(CCOC(c3ccccc3)c3ccccc3)CC2)cc1
inactive: Potency [1] | Potency [2]

CCN(CC)CCc1c[nH]c2ccccc12
inactive: Potency [7] | Potency [5]

CCOC(=O)c1cncn1[C@H](C)c1ccccc1
inactive: Potency [1] | Potency [2] | Potency [3] | Potency [8] | Potency [4]

C=C[C@@H]1CN2CCC1C[C@H]2[C@H](O)c1ccnc2ccccc12 (stereo partly drawn)
inactive: Potency [1] | Potency [2]

c1ccc2c(c1)OCC(C1=NCCN1)O2 (stereo not drawn)
inactive: Potency [7]
active: Potency [5] 13 µM

CCC1(c2cccc(O)c2)CCCCN(C)C1 (stereo not drawn)
inactive: Potency [7] | activity (max response) [9] -10.4% | Potency [5]

CC=C(C)C(=O)O[C@H]1C(C)=C2[C@@H]3OC(=O)[C@@](C)(O)[C@@]3(O)[C@@H](OC(=O)CCC)C[C@](C)(OC(C)=O)[C@@H]2[C@@H]1OC(=O)CCCCCCC
active: Potency [1] 0.0935 µM | Potency [12] 0.0662 µM | Potency [10] 0.132 µM | Potency [4] 0.0332 µM

O=C1C=CC[C@@H]2[C@H]3CCCN4CCC[C@@H](CN12)[C@@H]34
inactive: Potency [1] | Potency [6] | Potency [2] | Potency [10] | Potency [3] | Potency [8] | activity (max response) [9] -3.97% | Potency [5]

CN(C)C(=S)SSC(=S)N(C)C
active: Potency [7] 4.73 µM | Potency [5] 25.9 µM

C[C@]12Cc3nonc3C[C@@H]1CC[C@@H]1[C@@H]2CC[C@@]2(C)[C@H]1CC[C@]2(C)O
active: Potency [7] 16.8 µM | Potency [5] 23.1 µM

C[C@@H]1O[C@@H](O[C@@H]2C=C3CC[C@@H]4[C@@H](CC[C@]5(C)[C@H](c6ccc(=O)oc6)CC[C@@]45O)[C@@]3(C)CC2)[C@H](O)[C@H](O)[C@H]1O
active: Potency [1] 0.0662 µM | Potency [6] 0.0332 µM | Potency [10] 0.0235 µM | Potency [3] 0.0418 µM | Potency [4] 0.0469 µM | Potency [11] 0.0372 µM

COc1cccc(C(=O)CCN[C@@H](C)[C@H](O)c2ccccc2)c1
inactive: Potency [7]
active: Potency [5] 25.9 µM

C[C@@H]1CC[C@H]2[C@@H](C)C(=O)O[C@@H]3O[C@@]4(C)CC[C@H]1[C@]32OO4
inactive: Potency [1] | Potency [2] | Potency [3]

C=CCOC(Cn1ccnc1)c1ccc(Cl)cc1Cl (stereo not drawn)
active: Potency [7] 9.44 µM
inactive: Potency [5]

C[C@]12Cc3cn[nH]c3C[C@@H]1CC[C@@H]1[C@H]2CC[C@@]2(C)[C@H]1CC[C@]2(C)O
inactive: Potency [1] | Potency [2]

O=[N+]([O-])c1c2ccccc2cc2ccccc12
inactive: Potency [5]
active: Potency [7] 24.1 µM
